Sampled rows, rich in hits. Any-hit rate of the full collection: about 3.5%.
TRb SRC2 PPI = inhibitors of human thyroid hormone receptor beta-SRC2 interaction | P10828 | TRbeta-SRC2 peptide binding, fluorescence polarization; receptor liganded with 1 µM T3 | Potency, µM (doses to about 106 µM), for inactives: top-dose activity change, negative = inhibition, usual class: inhibitors | 0.065% of 280,000 active | AID 1469;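 further: plate controls were bound peptide for no effect and peptide without receptor for full effect; nearly all actives have a fitted effect of over 50% in size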
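Read-out is fluorescence polarization (555 nm excitation, 632 nm emission) of a Texas Red SRC2 coactivator peptide; loss of signal reflects blocked binding to human TRb ligand-binding domain in the presence of 1 uM T3.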
Tau fibril ThT = blocks human tau fibril formation measured by thioflavin T. P10636. recombinant tau K18 P301L, heparin-induced fibrillization, ThT fluorescence. Potency, µM (doses to about 57.4 µM), for inactives: at the top dose activity, negative = inhibition, actives largely listed as inhibitors. 2.1% of 270,000 active. AID 1460; further: nearly all actives have a fitted effect of over 55% in size
Target sequence (P10636 561-689 P618L limits assumed): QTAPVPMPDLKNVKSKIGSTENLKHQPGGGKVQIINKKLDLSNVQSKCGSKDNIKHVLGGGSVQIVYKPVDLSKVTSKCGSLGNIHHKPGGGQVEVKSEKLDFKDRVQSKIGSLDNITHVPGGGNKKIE
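Heparin-induced (20 uM) aggregation of recombinant human K18 P301L tau, 15 uM unlabeled with 0.24 uM labeled, pH 7 acetate buffer, 6 hr at 37 C with compound. Fibrils quantified by 30 uM ThT fluorescence after 1 hr ambient incubation.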
Tau fibril FP = tau fibrillization inhibition (FP) | P10636 | K18 P301L tau heparin fibrillization, Alexa594 FP, 6 h | Potency, µM (doses to about 57.7 µM), inactives show top-dose activity, negative = inhibition, hits mostly inhibitors | 0.39% of 280,000 active; further: nearly all actives have a fitted effect of over 55% in size
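FP of Alexa 594-tau after heparin (20 uM) induction. Substrate: human K18 P301L, 15 uM unlabeled, 0.24 uM labeled. Buffer 100 mM sodium acetate pH 7. 6 hr, 37 C.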
JMJD2E inh = blocks human JMJD2E demethylase activity; B2RXH2; JMJD2E catalytic domain, FDH-coupled NADH fluorescence (FDH is formaldehyde dehydrogenase); Potency, µM (series often up to 57.1 µM), for inactives: at the highest dose activity change, negative = inhibition, actives largely listed as inhibitors; 1.6% of 230,000 active; active means well fitted inhibition curve with a large enough effect, not every such curve was filed as active; inconclusive means small, poorly fitted or top-dose-only effect, or another doubt; inactive means no such curve, though single readings can be large or run the other way;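 further: 0% = wells with enzyme and -100% = buffer wells without enzyme; nearly all actives have a fitted effect of over 50% in size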
Target sequence (B2RXH2 1-337 limits assumed): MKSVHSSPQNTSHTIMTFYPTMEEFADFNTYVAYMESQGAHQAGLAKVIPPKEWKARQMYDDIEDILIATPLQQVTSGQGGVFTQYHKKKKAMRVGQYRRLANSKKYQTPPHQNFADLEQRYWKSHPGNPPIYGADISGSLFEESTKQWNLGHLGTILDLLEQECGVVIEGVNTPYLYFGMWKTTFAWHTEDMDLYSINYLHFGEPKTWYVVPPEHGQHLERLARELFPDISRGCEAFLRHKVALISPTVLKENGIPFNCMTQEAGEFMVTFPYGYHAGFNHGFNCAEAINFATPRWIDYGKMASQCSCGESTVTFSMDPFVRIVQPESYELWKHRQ
TR SRC2 fluor cs = alters Texas Red total fluorescence, flagging assay interference. TRb/SRC2 Texas Red total fluorescence interference. Potency, µM (doses to about 106 µM), for the others: top-dose fluorescence change, negative = quenching. 0.29% of 280,000 active; active means well fitted curve in either direction with a large enough effect; inconclusive means small, poorly fitted or top-dose-only effect
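Flags fluorescent or light-absorbing compounds by total fluorescence, S + 2P, at 555 nm excitation and 632 nm emission. Mixture: 20 nM Texas Red SRC2 peptide, 0.6 uM human TRb LBD, 1 uM T3, 5% DMSO; compound exposure 5 h at ambient temperature.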
Tau fluor cs = counter-screen for tau fibril formation inhibitors. AID 1463. Potency, µM (series often up to 57.7 µM), without a hit: at the highest dose activity change, negative = decrease. 0.93% of 280,000 active. tau K18 P301L Alexa594 fluorescence, heparin fibrillization; further: nearly all actives have a fitted effect of over 55% in size
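Human tau K18 P301L (15 uM unlabeled, 0.24 uM Alexa 594-labeled) in 100 mM sodium acetate pH 7 with 20 uM heparin, 6 hr at 37 C. ThT 30 uM added, 1 hr ambient; Alexa 594 FP and total fluorescence read at 555/632 nm.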
* marks the source's active call; other numbers are inactive results; ! = not active in a repeat; [ ] = remark or other dose. Unless noted, the call rests on the fitted dose curve; in most records, active means well fitted curve in the direction sought with a large enough effect; inconclusive means small, poorly fitted or top-dose-only effect, or another doubt; inactive means no such curve, though single readings can be large; an effect the other way counts as inactive or inconclusive. Unless noted, on the % scale 0 is the no-effect control and ±100 the full control effect; potency means the concentration at half of the fitted maximal effect.

O=C(Oc1c(CN2CCOCC2)cc(Cl)c2cccnc12)c1cccs1 was read as TRb SRC2 PPI -9%, Tau fibril ThT inconclusive, Tau fibril FP -2%, JMJD2E inh 25µM*, TR SRC2 fluor cs -5% and Tau fluor cs -24%.
O=[N+]([O-])c1ccccc1-c1cc(-c2cc(Cl)ccc2O)n[nH]1 was read as TRb SRC2 PPI -4%, Tau fibril ThT inconclusive, Tau fibril FP inconclusive, JMJD2E inh -9%, TR SRC2 fluor cs -1% and Tau fluor cs 14µM*[quencher].
Screening COc1ccc(N=Cc2nc(-c3ccco3)oc2O)cc1 returned TRb SRC2 PPI -10%, Tau fibril ThT 16µM*, Tau fibril FP 7%, JMJD2E inh 1%, TR SRC2 fluor cs -9% and Tau fluor cs inconclusive.
`COc1ccc(C(=O)Nc2nc3c(s2)CCc2cc(OC)ccc2-3)cc1` gave TRb SRC2 PPI 3%, Tau fibril ThT 10µM*, Tau fibril FP inconclusive, TR SRC2 fluor cs -1% and Tau fluor cs 11µM*[quencher].
CC(C)NC(=O)c1sc2nc(-c3cccs3)cc(-c3cccs3)c2c1N was read as TRb SRC2 PPI 0%, Tau fibril ThT inconclusive, Tau fibril FP 1%, JMJD2E inh -6%, TR SRC2 fluor cs -1% and Tau fluor cs -24%.
CCCS(=O)(=O)N1CC(=O)N(c2ccc(Cl)cc2C)C(C)(C(=O)NC2CCCC2)C1 (stereo unspecified) was read as TRb SRC2 PPI -5%, Tau fibril ThT 9%, Tau fibril FP 1%, TR SRC2 fluor cs 28µM*[quencher] and Tau fluor cs 6%.
For O=C(/C=C/c1ccc(Cl)c(Cl)c1)NCc1ccco1 the results were TRb SRC2 PPI -9%, Tau fibril ThT -4%, Tau fibril FP 0%, JMJD2E inh 2%, TR SRC2 fluor cs 3% and Tau fluor cs -3%.
For O=C(Nc1ccccc1)Nc1ccc(Oc2cccnc2)nc1 the results were TRb SRC2 PPI 1%, Tau fibril ThT 8%, Tau fibril FP 3%, JMJD2E inh -16%, TR SRC2 fluor cs -2% and Tau fluor cs -7%.
`Cc1ccc2[nH]cc(C(c3ccccc3)c3ccc(Cl)s3)c2c1` (stereo unspecified) gave TRb SRC2 PPI -9%, Tau fibril ThT inconclusive, Tau fibril FP inconclusive, TR SRC2 fluor cs -1% and Tau fluor cs 7.9µM*[quencher].
COc1ccc(N)cc1-n1c(C)ccc1C was read as TRb SRC2 PPI -11%[53 µM], Tau fibril ThT 3.2µM*, Tau fibril FP inconclusive, JMJD2E inh inconclusive, TR SRC2 fluor cs 0%[53 µM] and Tau fluor cs inconclusive.
Screening O=C1NC(c2ccccc2)=C(c2ccc3ccccc3n2)C(c2ccccc2)N1 (stereo unspecified) returned TRb SRC2 PPI -4%, Tau fibril ThT inconclusive, Tau fibril FP inconclusive, JMJD2E inh inconclusive, TR SRC2 fluor cs -4% and Tau fluor cs -21%.
COc1cc(/C=C2\N=C3CCCCCN3C2=O)ccc1O was read as TRb SRC2 PPI 6%, Tau fibril ThT -16%, Tau fibril FP 10%, JMJD2E inh -9%, TR SRC2 fluor cs -5% and Tau fluor cs -5%.
For CSc1ccc(/C=N/N2CCN(c3ccccc3)CC2)cc1 the results were TRb SRC2 PPI -5%, Tau fibril ThT inconclusive, Tau fibril FP 7%, JMJD2E inh 13%, TR SRC2 fluor cs -2% and Tau fluor cs 3%.
Screening CCOC(=O)C1CCN(C(=O)Cn2cc(C(=O)OC)c3ccccc32)CC1 returned TRb SRC2 PPI 16%, Tau fibril ThT 4%, Tau fibril FP -1%, JMJD2E inh 2%, TR SRC2 fluor cs -2% and Tau fluor cs 3%.
Cc1cccc(OCC(O)Cn2c(=N)n(CCN3CCCCC3)c3ccccc32)c1 (stereo unspecified) was read as TRb SRC2 PPI 2%, Tau fibril ThT -15%, Tau fibril FP inconclusive, JMJD2E inh -3%, TR SRC2 fluor cs 1% and Tau fluor cs -3%.
`C=CCc1cccc2cc(C(=O)NC3=C(C#N)CCC3)c(=O)oc12` gave TRb SRC2 PPI -1%, Tau fibril ThT -24%, Tau fibril FP -8%, JMJD2E inh -3%, TR SRC2 fluor cs 3% and Tau fluor cs -15%.
Screening CN=c1scc(-c2ccc(OC)cc2)n1/N=C(\C)c1cccnc1 returned TRb SRC2 PPI -13%, Tau fibril ThT 11µM*, Tau fibril FP 1%, JMJD2E inh -12%, TR SRC2 fluor cs 0% and Tau fluor cs inconclusive.
For CCS(=O)(=O)N1Cc2ccccc2CC1C(=O)Nc1nc2c(C)cccc2s1 (stereo unspecified) the results were TRb SRC2 PPI 10%, Tau fibril ThT -6%, Tau fibril FP -10%, JMJD2E inh 25µM*, TR SRC2 fluor cs -1% and Tau fluor cs -18%.
Oc1ccc2c(c1)OCO2 was read as TRb SRC2 PPI -1% and TR SRC2 fluor cs -1%.
For Nc1ccc2nc(-c3ccc(Cl)cc3)[nH]c2c1 the results were TRb SRC2 PPI 2%, Tau fibril ThT 14µM*, Tau fibril FP 7%, JMJD2E inh inconclusive, TR SRC2 fluor cs -16% and Tau fluor cs 25µM*[quencher].
Cc1ccc(CNC(=O)c2c[nH]n3c(=O)c(Cc4ccc(F)cc4Cl)c(C)nc23)cc1 was read as TRb SRC2 PPI 3%, Tau fibril ThT 28µM*, Tau fibril FP -5%, TR SRC2 fluor cs -11% and Tau fluor cs inconclusive.
Screening CCCC(=O)N1CCN(c2ccc(NC(=O)c3cc4ccccc4o3)cc2)CC1 returned TRb SRC2 PPI 4%, Tau fibril ThT inconclusive, Tau fibril FP 7%, JMJD2E inh -5%, TR SRC2 fluor cs -3% and Tau fluor cs -28%.
O=C(O)c1ccc(N/N=C/c2cc3ccccc3nc2Cl)cc1 was read as TRb SRC2 PPI 2%, JMJD2E inh inconclusive and TR SRC2 fluor cs -15%.
For O=C(N/N=C\c1cccs1)c1ccccc1-n1cccc1 the results were TRb SRC2 PPI 6%, Tau fibril ThT -5%, Tau fibril FP 0%, JMJD2E inh 3%, TR SRC2 fluor cs -1% and Tau fluor cs -5%.
For C=C(C)CN=C1SC(C(=O)Nc2sc3c(c2C(=O)OC)CCC3)C(N)=C1C(N)=O (stereo unspecified) the results were TRb SRC2 PPI 5%, Tau fibril ThT inconclusive, Tau fibril FP 8%, JMJD2E inh inconclusive, TR SRC2 fluor cs 0% and Tau fluor cs inconclusive.
`S=c1[nH]nc(-c2cc3c(s2)-c2ccccc2CC3)o1` gave TRb SRC2 PPI 0%, Tau fibril ThT 13µM*, Tau fibril FP 13%, JMJD2E inh inconclusive, TR SRC2 fluor cs -13% and Tau fluor cs inconclusive.
`C[C@@H](N)CCCP(=O)(O)O` gave TRb SRC2 PPI -1%, Tau fibril ThT -5%, Tau fibril FP -3%, TR SRC2 fluor cs -3% and Tau fluor cs -11%.

Screening data as filed in PubChem.
